Laboratory results taken from ChEMBL document CHEMBL3988442, “University of Dundee, Small-Polar-MMV Screening Library” (2021).

Legend:
[1] = biological target: T1, Aspartate--tRNA(Asp/Asn) ligase (Mycobacterium tuberculosis (strain ATCC 25618 / H37Rv)) (UniProt P9WFW3); experiment: Assay for Asp RNA synthetase-1 from Mycobacterium tuberculosis; assay type: functional; parameters: scale not given: direction of the effect not stated beside the values; details: 30 µM; note: in the data most compounds retested in dose-response had high values
T1 sequence (whole entry): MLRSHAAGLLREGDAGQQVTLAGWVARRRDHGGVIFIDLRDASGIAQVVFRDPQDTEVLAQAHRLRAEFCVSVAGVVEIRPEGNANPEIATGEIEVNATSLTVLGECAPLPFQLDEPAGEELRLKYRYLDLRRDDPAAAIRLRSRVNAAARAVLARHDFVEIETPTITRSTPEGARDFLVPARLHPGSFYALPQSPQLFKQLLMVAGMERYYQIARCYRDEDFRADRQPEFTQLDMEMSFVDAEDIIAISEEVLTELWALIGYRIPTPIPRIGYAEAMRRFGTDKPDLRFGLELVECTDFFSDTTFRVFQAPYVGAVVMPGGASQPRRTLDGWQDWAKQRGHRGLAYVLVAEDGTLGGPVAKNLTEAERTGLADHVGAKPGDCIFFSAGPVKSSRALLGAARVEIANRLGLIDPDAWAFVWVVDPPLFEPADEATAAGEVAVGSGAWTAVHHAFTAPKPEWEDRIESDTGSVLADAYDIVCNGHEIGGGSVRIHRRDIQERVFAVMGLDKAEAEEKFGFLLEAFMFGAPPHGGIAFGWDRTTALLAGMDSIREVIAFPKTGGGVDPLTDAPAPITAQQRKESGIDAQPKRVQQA

[2] = biological target: Shiga toxin 2 (Escherichia coli O157:H7) (UniProt P09385+P09386); experiment: E. coli 0.157:H7 Shiga Toxin SOP - stx2 screening assay; assay type: functional; parameters: scale not given: direction of the effect not stated beside the values; details: 30 µM

SMILES	Percent Effect [1]	Percent Effect [2]
COc1ncccc1CNC(=O)NC1CCOc2ccccc21 (stereo unspecified)	-1.92%	-19.2%
CC(C)n1cc(CN2CCCN(C(=O)c3ccc[nH]3)CC2)cn1	-3.14%	-5.02%
O=C(c1ccccn1)N1C[C@@H]2CC[C@H](C1)N(C(=O)CCc1cccs1)C2	12%	-22%
O=C(CCc1ccc(Br)cc1F)NS(=O)(=O)c1ccc2c(c1)OCCO2	7.79%	13.8%
CCC(=O)Nc1nnc(CCOc2cccc(OC)c2)s1	-4.27%	5.93%
CCc1n[nH]c(C2CN(C(=O)c3cnns3)CCO2)n1 (stereo unspecified)	-0.228%	10.8%
CCOc1ncccc1NC(=O)c1sccc1C	-0.501%	-11.1%
O=S(=O)(c1cccs1)N1CCCn2nnc(CN3CCCCC3)c2C1	5.59%	-16.9%
COc1ccc(CN2CCCC3(CCN(c4ccsc4)C3=O)C2)cc1 (stereo unspecified)	1.46%	-4.23%
CN(CC(N)=O)S(=O)(=O)c1ccc(F)cc1Cl	-2.44%	-10.3%
CC(=O)N1CCC(C(=O)c2cc(C)cnc2N)CC1	0.75%	-6.78%
O=C(c1ccco1)N1CCOCC2(C1)CN(c1ccccc1)C(=O)CO2 (stereo unspecified)	8.44%	2.61%
CN(C)c1cc(C(=O)N2CCCN(Cc3cscn3)CC2)ccn1	-2.62%	-13.1%
CN(C)S(=O)(=O)N1CCC(Oc2ccccn2)CC1	3.02%	10.6%
Cc1noc2nc(C3CCN(CC4=CCCOC4)CC3)cc(C(F)F)c12	12.2%	-23.1%
COc1cccc2ccn(CCC(=O)N3CCCC(C(=O)O)C3)c12 (stereo unspecified)	9.22%	-2.31%
O=C(C1CCC1)N1CCn2c(COc3ncccn3)nnc2C1	-0.503%	-1.29%
N#Cc1ccccc1C(=O)N1C[C@H](CO)C[C@H](CN2CCCC2)C1	-4.69%	0.715%
